Twelve molecules from PubChem BioAssay (EPA / NIEHS) can be followed below.

Structures are written as SMILES. Records with an inconclusive call do not appear. Active and inactive are the calls of the source. The calls were made as follows, unless noted: active = hit-call score of the fitted dose curve at least 0.9, where 1 is the maximum; inconclusive = response in the unintended direction; inactive = score below 0.9.

Assay [1] concerns the target Bile acid receptor (Homo sapiens) (UniProt Q96RI1). The assay can be described thus: ATG_FXR_TRANS: Attagene TRANS-FACTORIAL HepG2 Assay for Farnesoid X Receptor (FXR) (AID 2282979).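 Also: hits raise reporter mRNA above DMSO so AC50 marks FXR activation.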 The conditions noted are these: HepG2 Attagene TRANS FXR-GAL4 reporter transcription. A digest of the protocol: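 After 24 h chemical treatment of transfected HepG2 cells, GAL4-UAS reporter transcripts driven by an exogenous FXR-GAL4 fusion were measured by RT-PCR and capillary electrophoresis. Increases over DMSO were fitted.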

The nature of assay [2]: BSK_3C_TissueFactor: BioMAP Diversity Plus: 3C Assay for Tissue Factor Biomarker Activity (AID 2282997; active = hit-call score of the fitted dose curve at least 0.9, where 1 is the maximum; inactive = score below 0.9). The conditions noted are these: BioMAP 3C HUVEC, tissue factor biomarker readout; actives raise or lower the signal. A digest of the protocol: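 In this endothelial system, HUVEC are treated for 24 h and Tissue Factor is assessed by ELISA, normalised to DMSO.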
A short description of assay [3]: BSK_3C_uPAR: BioMAP Diversity Plus: 3C Assay for Urokinase-type plasminogen activator receptor (uPAR) Biomarker Activity (AID 2282998; active = hit-call score of the fitted dose curve at least 0.9, where 1 is the maximum; inactive = score below 0.9). The settings on record: BioMAP 3C HUVEC, uPAR biomarker ELISA; actives raise or lower the signal. A digest of the protocol:
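Dose primary human umbilical vein endothelial cells, incubate 24 h, measure cell-surface uPAR by ELISA, then fit the signal in both directions against the DMSO negative control.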

Assay [4] can be described thus: BSK_4H_Eotaxin3: BioMAP Diversity Plus: 4H Assay for Eotaxin 3 Biomarker Activity (AID 2283000; active = hit-call score of the fitted dose curve at least 0.9, where 1 is the maximum; inactive = score below 0.9;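 also: CCL26 protein level quantified by ELISA in parallel with SRB cytotoxicity check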). The settings on record: primary human endothelial cells (HUVEC); actives raise or lower the signal. A digest of the protocol:
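ELISA quantitation of CCL26 (Eotaxin-3) protein from chemically dosed human vascular endothelial cells at 24 h; increases and decreases both scored relative to DMSO-treated baseline.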

Read-out in assay [5]: Interleukin-1 alpha (IL1a), IL1A (gene 3552)
The assay is described as follows: BSK_BE3C_IL1a: BioMAP Diversity Plus: BE3C Assay for Interleukin-1 alpha (IL1a) Biomarker Activity (AID 2283016; active = hit-call score of the fitted dose curve at least 0.9, where 1 is the maximum; inactive = score below 0.9). The settings on record: primary human bronchial epithelial cells; actives raise or lower the signal. A digest of the protocol:
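ELISA read-out of IL-1a from human lung bronchial epithelial primary cells, 24 h post-dose. Gain or loss of signal fitted relative to DMSO negative control.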

Read-out in assay [6]: Monocyte Chemoattractant Protein-1 (MCP1), CCL2 (gene 6347)
The assay is described as follows: BSK_3C_MCP1: BioMAP Diversity Plus: 3C Assay for Monocyte Chemoattractant Protein-1 (MCP1) Biomarker Activity (AID 2283017; active = hit-call score of the fitted dose curve at least 0.9, where 1 is the maximum; inactive = score below 0.9). The conditions noted are these: primary human endothelial cells (HUVEC); actives raise or lower the signal. A digest of the protocol: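 Using human vascular primary endothelium, researchers measured MCP-1 by ELISA 24 h after treatment, with DMSO serving as negative control for bidirectional fitting.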

Read-out in assay [7]: Interleukin-8 (IL8), CXCL8 (gene 3576)
The assay can be described thus: BSK_3C_IL8: BioMAP Diversity Plus: 3C Assay for Interleukin-8 (IL8) Biomarker Activity (AID 2283020; active = hit-call score of the fitted dose curve at least 0.9, where 1 is the maximum; inactive = score below 0.9). The settings on record: primary human endothelial cells (HUVEC); actives raise or lower the signal. A digest of the protocol: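 HUVEC, 3C stimulation; 24 h compound exposure; IL-8 read by ELISA; gain or loss of signal fitted relative to DMSO control.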

Read-out in assay [8]: Monokine induced gamma interferon (MIG), CXCL9 (gene 4283)
The assay is described as follows: BSK_3C_MIG: BioMAP Diversity Plus: 3C Assay for Monokine induced gamma interferon (MIG) Biomarker Activity (AID 2283021; active = hit-call score of the fitted dose curve at least 0.9, where 1 is the maximum; inactive = score below 0.9). The settings on record: primary human endothelial cells (HUVEC); actives raise or lower the signal. A digest of the protocol:
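HUVEC, 3C system; 24 h chemical exposure; MIG by ELISA; bidirectional fit vs DMSO baseline.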

Assay [9] deals with human Thyroid Receptor alpha (THRa1), THRA (gene 7067) (UniProt P10827). The assay is described as follows: ATG_THRa1_TRANS: Attagene TRANS-FACTORIAL HepG2 Assay for human Thyroid Receptor alpha (THRa1) (AID 2283014). A digest of the protocol:
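Measured here is mRNA from a GAL4-UAS reporter in transfected HepG2 cells carrying a Gal4-fused receptor, 24 h post-dose. DMSO served as negative control and baseline.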

Assay [10] deals with Estrogen receptor beta (Homo sapiens) (UniProt Q92731). The assay can be described thus: OT_ER_ERbERb_1440: Odyssey Thera (OT) 24-hour HEK293T Protein-Complementation Assay for Estrogen Receptor-beta/-beta Homodimer (AID 2283380).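 Also: scored as signal increase over DMSO baseline for both agonists and antagonists.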 A digest of the protocol: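 HEK293T cells stably expressing ER beta LBD (aa 310-547) homodimer fragment-complementation reporter, dosed 24 h. Cells formaldehyde-fixed, Draq5-stained; gain in nuclear (agonist) or nuclear plus cytoplasmic (antagonist) fluorescence versus DMSO read by laser scanning cytometry.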
Chain of Estrogen receptor beta (Homo sapiens) (Q92731 whole entry, looked up, the tested form may be a part): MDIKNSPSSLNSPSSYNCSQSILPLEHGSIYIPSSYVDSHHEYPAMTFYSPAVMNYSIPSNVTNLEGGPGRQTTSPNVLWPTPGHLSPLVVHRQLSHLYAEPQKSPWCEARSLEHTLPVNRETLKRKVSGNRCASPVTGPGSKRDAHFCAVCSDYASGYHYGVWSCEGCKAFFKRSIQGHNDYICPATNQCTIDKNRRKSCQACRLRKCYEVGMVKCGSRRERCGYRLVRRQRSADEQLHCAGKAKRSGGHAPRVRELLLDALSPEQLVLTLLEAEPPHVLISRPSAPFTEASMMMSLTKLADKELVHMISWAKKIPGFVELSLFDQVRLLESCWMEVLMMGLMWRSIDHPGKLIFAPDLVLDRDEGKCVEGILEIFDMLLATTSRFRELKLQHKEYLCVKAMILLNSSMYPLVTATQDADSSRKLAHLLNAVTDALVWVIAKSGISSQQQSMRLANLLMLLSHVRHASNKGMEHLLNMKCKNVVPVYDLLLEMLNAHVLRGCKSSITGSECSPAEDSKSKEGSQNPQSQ

Assay [11] addresses Retinoic acid receptor RXR-alpha (Homo sapiens) (UniProt P19793). The assay can be described thus: OT_NURR1_NURR1RXRa_0480: Odyssey Thera (OT) 8-hour HEK293T Protein Complementation Assay for Nurr1/retinoid X receptor (RXR) (AID 2283385). A digest of the protocol: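 Read-out: fluorescence from protein-fragment complementation between Nurr1 and RXRα in human HEK293T cells, 8 h after dosing. DMSO served as negative control; increased signal counted as activity.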

Assay [12] shares this target. The assay is described as follows: OT_NURR1_NURR1RXRa_1440: Odyssey Thera (OT) 24-hour HEK293T Protein Complementation Assay for Nurr1/retinoid X receptor (RXR) (AID 2283386). A digest of the protocol:
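Fluorescence PCA read-out; HEK293T; 24 h post-dose; bait/prey fused to reporter fragments; gain-of-signal fit vs DMSO negative control.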

Assay [13] concerns the target Peroxisome proliferator-activated receptor gamma (Homo sapiens) (UniProt P37231). The assay is described as follows: OT_PPARg_PPARgSRC1_0480: Odyssey Thera (OT) 8-hour Protein-Complementation Assay for Peroxisome Proliferator-activated Receptor Gamma / SRC-1 Co-activator (AID 2283387).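 Also: nuclear to cytoplasmic split Venus YFP fluorescence ratio reporting PPARg SRC-1 interaction.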 A digest of the protocol:
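HEK293T transiently transfected with PPARg and SRC-1 fused to Venus YFP fragments, compounds 8 h at 37C. Fixed, Draq5-stained cells imaged; nuclear/cytoplasmic 488 nm fluorescence ratio over at least 350 cells per image; gain fitted versus DMSO.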

Assay [14] shares this target. The assay is described as follows: OT_PPARg_PPARgSRC1_1440: Odyssey Thera (OT) 24-hour Protein-Complementation Assay for Peroxisome Proliferator-activated Receptor Gamma/ SRC-1 Co-activator (AID 2283388). A digest of the protocol: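 Cells carrying the PPARg/SRC-1 fragment-complementation reporter receive compound for 24 hours, are fixed and counterstained with Draq5, then imaged. Increased nuclear relative to cytoplasmic YFP fluorescence above DMSO baseline indicates binding activity.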

Assay [15] can be described thus: ACEA_AR_agonist_AUC_viability: ACEA Biosciences xCELLigence Real-Time Cell Analysis on Androgen Receptor Agonism for Viability (AID 2283775).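 As to AC50: viability read 80 hours after compound addition.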 A digest of the protocol: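 Viability endpoint from xCELLigence impedance in 22Rv1 prostate cells at 80 h. Eight-point series, 100 uM maximum final.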
Assay [16] in a line: ACEA_AR_antagonist_AUC_viability: ACEA Biosciences xCELLigence Real-Time Cell Analysis on Androgen Receptor Antagonism for Viability (AID 2283776).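 Also: area under impedance growth curve at 80 h after dosing as viability; hits lower the growth signal relative to DMSO meaning cytotoxicity.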 A digest of the protocol:
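22Rv1 human prostate cancer cells were seeded on electrode plates, monitored overnight, then exposed to eight 1:4 dilutions from 100 uM final. Impedance-based growth kinetics at 80 h gave an AUC viability endpoint normalized to DMSO.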

Assay [17] in a line: ATG_ERE_CIS: Attagene CIS-FACTORIAL HepG2 Assay for Estrogen Response Element (ERE) (AID 2282940; active = hit-call score of the fitted dose curve at least 0.9, where 1 is the maximum; inactive = score below 0.9). The settings on record: HepG2 ERE cis-reporter, Attagene RNA transcript; actives raise or lower the signal. A digest of the protocol:
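Cells used were human hepatoma HepG2, transfected with multiple reporter transcription units under cis-regulatory promoters. Reporter mRNA, read 24 h post-dosing via fluorescent RT-PCR products on capillary electrophoresis, was fitted bidirectionally relative to DMSO.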

Assay [18] in a line: ATG_GAL4_TRANS: Attagene TRANS-FACTORIAL HepG2 Assay for GAL4 (Internal Marker) (AID 2282976). The conditions noted are these: HepG2 Attagene TRANS GAL4 internal marker reporter. A digest of the protocol:
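Liver HepG2 line bearing multiplexed GAL4-UAS reporter constructs; 24 h chemical treatment. Transcripts were quantified as fluorescent fragments on capillary electrophoresis after RT-PCR and HpaI cut, with activity fitted upward from DMSO.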

Assay [19] concerns the target Oxysterols receptor LXR-beta (Homo sapiens) (UniProt P55055). The assay can be described thus: ATG_LXRb_TRANS: Attagene TRANS-FACTORIAL HepG2 Assay for human Liver X Receptor beta (LXRb) (AID 2282981). The conditions noted are these: HepG2 Attagene TRANS GAL4-LXRb reporter, mRNA. A digest of the protocol: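 Readout: fluorescent reporter mRNA fragments resolved by capillary electrophoresis after RT-PCR. System: transiently transfected human HepG2, exogenous LXRb-Gal4 chimera driving GAL4-UAS reporter, 24 h dosing. Activity fitted upward against DMSO baseline.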

In assay [20] the target is Estrogen receptor beta (Homo sapiens) (UniProt Q92731). The assay is described as follows: OT_ER_ERbERb_0480: Odyssey Thera (OT) 8-hour HEK293T Protein-Complementation Assay for Estrogen Receptor-beta/-beta Homodimer (AID 2283357).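 Also: active means signal gain over DMSO baseline.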 A digest of the protocol:
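Homodimerization of ER-beta LBD measured by protein-fragment complementation in HEK293T; 8 h dosing; fixed, Draq5 counterstain; fluorescence intensity gain over DMSO baseline, positive fitting direction; laser scanning cytometry.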

Chain of Bile acid receptor (Homo sapiens) (Q96RI1 whole entry, looked up, the tested form may be a part): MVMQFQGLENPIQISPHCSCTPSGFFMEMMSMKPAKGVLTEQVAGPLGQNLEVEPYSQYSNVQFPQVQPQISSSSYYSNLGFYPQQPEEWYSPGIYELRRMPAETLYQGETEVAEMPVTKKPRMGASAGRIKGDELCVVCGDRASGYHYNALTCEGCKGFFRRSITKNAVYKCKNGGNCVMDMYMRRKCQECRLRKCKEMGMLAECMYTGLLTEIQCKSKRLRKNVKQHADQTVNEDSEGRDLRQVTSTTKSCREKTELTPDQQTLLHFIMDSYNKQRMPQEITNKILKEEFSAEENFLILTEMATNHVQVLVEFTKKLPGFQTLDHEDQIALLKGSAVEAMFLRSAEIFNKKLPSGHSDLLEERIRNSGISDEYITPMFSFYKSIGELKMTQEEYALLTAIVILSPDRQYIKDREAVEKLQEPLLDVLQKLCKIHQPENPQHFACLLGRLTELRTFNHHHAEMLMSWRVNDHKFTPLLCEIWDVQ
Chain of human Thyroid Receptor alpha (THRa1), THRA (gene 7067) (P10827 whole entry, looked up, the tested form may be a part): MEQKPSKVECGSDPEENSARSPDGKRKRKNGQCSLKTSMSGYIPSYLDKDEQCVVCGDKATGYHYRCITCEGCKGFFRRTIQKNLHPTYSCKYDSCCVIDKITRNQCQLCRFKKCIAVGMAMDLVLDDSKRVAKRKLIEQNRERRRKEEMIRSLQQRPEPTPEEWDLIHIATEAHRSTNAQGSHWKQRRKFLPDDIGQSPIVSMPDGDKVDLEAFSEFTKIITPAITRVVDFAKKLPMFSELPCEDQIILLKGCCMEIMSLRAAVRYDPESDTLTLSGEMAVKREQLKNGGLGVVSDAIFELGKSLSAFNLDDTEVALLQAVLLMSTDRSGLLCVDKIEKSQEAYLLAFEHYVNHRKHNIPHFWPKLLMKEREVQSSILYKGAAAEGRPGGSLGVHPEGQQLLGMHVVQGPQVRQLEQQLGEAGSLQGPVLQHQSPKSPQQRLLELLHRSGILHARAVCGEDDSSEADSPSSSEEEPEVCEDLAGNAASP
Chain of Peroxisome proliferator-activated receptor gamma (Homo sapiens) (P37231 whole entry, looked up, the tested form may be a part): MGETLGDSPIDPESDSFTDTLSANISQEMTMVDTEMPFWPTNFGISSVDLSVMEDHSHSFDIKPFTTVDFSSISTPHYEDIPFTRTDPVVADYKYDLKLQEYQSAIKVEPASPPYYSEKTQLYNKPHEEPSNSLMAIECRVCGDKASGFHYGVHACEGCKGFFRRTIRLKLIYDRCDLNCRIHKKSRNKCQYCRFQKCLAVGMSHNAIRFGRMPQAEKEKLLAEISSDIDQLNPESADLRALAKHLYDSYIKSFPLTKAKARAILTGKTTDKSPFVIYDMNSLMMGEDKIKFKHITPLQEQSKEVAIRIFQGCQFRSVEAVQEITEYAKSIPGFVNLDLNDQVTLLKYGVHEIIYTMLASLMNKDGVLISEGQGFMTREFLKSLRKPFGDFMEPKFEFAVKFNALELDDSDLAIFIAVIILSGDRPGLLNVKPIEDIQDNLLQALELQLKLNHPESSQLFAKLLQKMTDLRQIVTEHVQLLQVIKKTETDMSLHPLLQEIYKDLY
Chain of Retinoic acid receptor RXR-alpha (Homo sapiens) (P19793 whole entry, looked up, the tested form may be a part): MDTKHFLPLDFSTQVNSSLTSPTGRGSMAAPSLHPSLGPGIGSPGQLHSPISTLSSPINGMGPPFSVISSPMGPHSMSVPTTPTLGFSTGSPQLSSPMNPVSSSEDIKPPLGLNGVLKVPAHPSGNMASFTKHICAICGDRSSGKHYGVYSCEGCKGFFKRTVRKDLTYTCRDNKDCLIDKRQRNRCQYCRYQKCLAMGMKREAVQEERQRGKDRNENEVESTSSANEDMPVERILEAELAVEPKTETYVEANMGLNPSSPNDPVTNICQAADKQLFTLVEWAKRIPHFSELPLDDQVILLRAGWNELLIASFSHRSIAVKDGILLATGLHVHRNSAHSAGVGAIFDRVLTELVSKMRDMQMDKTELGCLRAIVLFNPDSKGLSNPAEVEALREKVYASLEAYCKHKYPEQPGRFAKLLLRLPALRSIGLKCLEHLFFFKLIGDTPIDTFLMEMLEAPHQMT
Chain of Oxysterols receptor LXR-beta (Homo sapiens) (P55055 whole entry, looked up, the tested form may be a part): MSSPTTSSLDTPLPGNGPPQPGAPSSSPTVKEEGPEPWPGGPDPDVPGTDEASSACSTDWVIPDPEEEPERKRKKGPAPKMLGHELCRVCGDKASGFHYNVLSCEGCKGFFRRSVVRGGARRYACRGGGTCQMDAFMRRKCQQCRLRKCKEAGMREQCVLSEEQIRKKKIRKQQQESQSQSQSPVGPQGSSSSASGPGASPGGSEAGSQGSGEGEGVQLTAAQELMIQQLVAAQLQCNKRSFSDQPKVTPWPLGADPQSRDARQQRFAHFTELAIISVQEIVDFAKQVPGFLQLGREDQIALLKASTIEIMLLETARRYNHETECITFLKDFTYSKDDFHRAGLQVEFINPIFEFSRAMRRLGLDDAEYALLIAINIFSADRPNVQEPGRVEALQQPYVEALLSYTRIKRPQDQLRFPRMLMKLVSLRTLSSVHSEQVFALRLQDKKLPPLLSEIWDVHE

As for `COCC(=O)N(c1c(C)cccc1C)N1CCOC1=O`, the call in assay [1], in assay [2], in assay [3], in assay [4], in [5] and in assay [6] was inactive. The result in assay [7] and in assay [8] was inactive.

With `O=C(NCNC(=O)NC1C(=O)NC(=O)N1CO)NC1C(=O)NC(=O)N1CO` (configuration not stated), the result in [9], in assay [10], in [11], in [13], in [14] and in [15] was inactive. The molecule was called inactive in [16]. For the same molecule, in assay [12], the AC50 is 78 µM (active).

Take `[Cl][Sb]([Cl])[Cl]`: the outcome in [9] was inactive.

On to `C=C(Cl)Cl`, for which the molecule was called inactive in [17], in assay [18] and in assay [19].

As for `c1ccc(P(c2ccccc2)c2ccccc2)cc1`, the concentration at half-maximal activity (AC50) in assay [17] was 23.5 µM (active); in assay [20], 25.4 µM (active). Moreover, the molecule was classed as inactive in [10], in assay [11], in assay [12], in assay [13], in assay [14] and in assay [16].

Regarding `CCCCCCCCCCCCCCCC[N+](C)(C)C`, the result in assay [18], in assay [20], in [10], in assay [13] and in assay [14] was inactive. The AC50 was 5.58 µM (active) in [15] and 6.1 µM (active) in assay [16].

On to `O=C(O)CCl`, for which the molecule was called inactive in assay [20], in assay [10], in assay [11], in [13], in assay [14] and in assay [15].

In the case of `O=C(O)C(Br)Br`, the result in [17] and in [1] was inactive.

Take `CC1OC(C)OC(C)O1` (configuration not stated): the call in assay [18], in assay [1] and in [9] was inactive.

On to `CC(Cc1ccc(C(C)(C)C)cc1)CN1C[C@@H](C)O[C@@H](C)C1` (some centres not stated), for which the molecule was classed as inactive in assay [1], in [19], in assay [9], in assay [20], in assay [10] and in assay [13]. Moreover, the molecule was classed as inactive in assay [14], in assay [15] and in assay [16]. Besides, the AC50 in assay [11] was 66.8 µM (active); in assay [12], 81 µM (active).

Consider `Cc1ccc(OP(=O)(Oc2ccc(C)cc2)Oc2ccc(C)cc2)cc1` (tested in a mixture with another compound), for which the result in assay [2], in assay [3], in [4], in assay [5], in assay [7] and in assay [8] was inactive. Further, the molecule was classed as inactive in [12], in [13] and in assay [14]. Further, the concentration at half-maximal activity (AC50) is 20 µM (active) in assay [6] and 15.5 µM (active) in [11].

With `O=C1Nc2ccc(Cl)cc2C(c2ccccc2)=NC1O` (configuration not stated), the result in [1], in assay [20], in [10], in assay [11], in assay [12] and in assay [13] was inactive. The molecule was classed as inactive in assay [14], in assay [15] and in assay [16].
